Measurements published in PubChem BioAssay (EPA / NIEHS).
Results filed as inconclusive are left out. Active and inactive are the calls of the source. How the source made its calls, unless noted: active means hit-call score of the fitted dose curve at least 0.9, where 1 is the maximum; inactive means score below 0.9.

Tests used:
[1] = CCTE_Mundy_HCI_Cortical_NOG_NeuriteCount: CCTE's Neurite Outgrowth Assay in rat cortical cells for Neurite Count, Mundy Lab (AID 2284212);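 further: cells fixed about two days after chemical exposure began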
Procedure, shortened: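 Neurite number per cell from high-content imaging of betaIII-tubulin immunostaining, with Hoechst nuclear counterstain.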

[2] = CCTE_Mundy_HCI_Cortical_Synap_Neur_Matur_NeuriteLength: CCTE's Synaptogenesis and Neurite Maturation Assay in rat cortical cells for Neurite Length, Mundy Lab (AID 2284214)
Procedure, shortened: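 Rat primary cortical cultures, AraC added DIV 5, dosed DIV 7 through DIV 12 […]. Fixed, MAP2/synaptophysin immunostained with Hoechst; neurite length by high-content imaging, fitted in positive direction versus DMSO.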

[3] = CCTE_Mundy_HCI_Cortical_Synap_Neur_Matur_NeuriteSpotCountPerNeuron: CCTE's Synaptogenesis and Neurite Maturation Assay in rat cortical cells for Neurite Spot Count per Neuron Count, Mundy Lab (AID 2284215)
Procedure, shortened: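 Developing rat cortical neurons, with glia suppressed by AraC, are exposed to chemicals from DIV 7 to DIV 12. Automated fluorescence imaging of MAP2-labelled neurites and synaptophysin puncta yields a count per neuron, normalised against DMSO wells.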

[4] = CCTE_Mundy_HCI_Cortical_Synap_Neur_Matur_SynapseCount: CCTE's Synaptogenesis and Neurite Maturation Assay in rat cortical cells for Synapse Count, Mundy Lab (AID 2284218)
Procedure, shortened: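 Rat primary cortical cultures, AraC at DIV 5, chemical dosing DIV 7 to DIV 12 (288.33 h). Fixed cells stained for MAP2, synaptophysin and Hoechst; synapses per neuron counted by high-content imaging, loss of signal versus DMSO.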

[5] = CCTE_Mundy_HCI_Cortical_Synap_Neur_Matur_NeuriteCount: CCTE's Synaptogenesis and Neurite Maturation Assay in rat cortical cells for Neurite Count, Mundy Lab (AID 2284222);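 further: exposure from day 7 to day 12 in vitro with readout at day 12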
Procedure, shortened: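 Rat primary cortical cells; AraC added at DIV 5, chemicals dosed with media change at DIV 7 through DIV 12. MAP2/synaptophysin/Hoechst immunostaining, high-content imaging of neurite number; fitted relative to DMSO.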

[6] = CCTE_Mundy_HCI_Cortical_Synap_Neur_Matur_CellBodySpotCount: CCTE's Synaptogenesis and Neurite Maturation Assay in rat cortical cells for Cell Body Spot Count, Mundy Lab (AID 2284223)
Procedure, shortened: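 Chemicals were applied to AraC-treated rat primary cortical cells at DIV 7 and measured at DIV 12. Fixed cells were labelled for MAP2, synaptophysin and nuclei, and high-content imaging gave cell body synaptophysin spot counts per neuron relative to DMSO.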

[7] = CCTE_Mundy_HCI_hNP1_Pro_ResponderAvgInten: CCTE's Proliferation Assay in human neuroprogenitor cells, Mundy Lab (AID 2284224; active means hit-call score of the fitted dose curve at least 0.9, where 1 is the maximum;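 further: human neural progenitor cells hNP1 derived from WA09 embryonic stem cells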)
Procedure, shortened: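 Proliferation read as average intensity of BrdU-positive cells, imaged at 26.25 h post-dosing: chemical exposure started after 40–44 h culture, BrdU during final 4 h, paraformaldehyde fixation. Positive-direction fit relative to DMSO.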

[8] = UKN2_HCS_IMR90_cell_viability: Viability Assessment in the University of Konstanz (UKN) Leist Lab Neural Crest Cell Migration Assay in human induced IMR90 Pluripotent Stem Cells (UKN2) (AID 2284233);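 further: viability of neural crest cells differentiated from IMR90 iPSC measured by calcein-AM fluorescence imaging; cells exposed to compound for 24 h after a 24 h migration phase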
Procedure, shortened: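 Neural crest cells derived from IMR90 iPSC migrate into a stopper-free zone for 24 h in EGF/FGF medium, then are exposed to compound for 24 h. Viability assessed by calcein-AM and Hoechst staining with high-content imaging, fitted bidirectionally versus DMSO.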

[9] = CCTE_Mundy_HCI_Cortical_NOG_NeuronCount: CCTE's Neurite Outgrowth Assay in rat cortical cells for Neuron Count, Mundy Lab (AID 2284236; active means hit-call score of the fitted dose curve at least 0.9, where 1 is the maximum;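 further: neurons counted by imaging betaIII-tubulin and Hoechst stained cortical cells; cells exposed to compound for about 48 hours before fixation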)
Procedure, shortened: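 Read-out: neuron number by high-content imaging of betaIII-tubulin (Alexa Fluor-488) and Hoechst-labelled rat primary cortical cells.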

[10] = CCTE_Mundy_HCI_Cortical_NOG_BPCount: CCTE's Neurite Outgrowth Assay in rat cortical cells for Branch Point Count, Mundy Lab (AID 2284237)
Procedure, shortened: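 Measured 50.33 h after dosing, this morphology endpoint uses rat primary cortical cultures labelled for betaIII-tubulin. Branch points are quantified by high-content imaging, with DMSO as negative control and baseline.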

[11] = CCTE_Mundy_HCI_hNP1_Casp3_7: CCTE's Caspase-Glo 3/7 Assay in human neuroprogenitor cells for Apoptosis, Mundy Lab (AID 2284240)
Procedure, shortened: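 Luminescent caspase-3/7 readout, 26.5 h post-dose, in human neural progenitor cells from WA09 embryonic stem cells. Cells grew 40–44 h at 37 °C, 5% CO2 before chemical addition. Activity analysed as signal increase over DMSO baseline.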

[12] = CCTE_Mundy_HCI_hNP1_CellTiter: CCTE's Cell Titer-Glo 2 Assay in human neuroprogenitor cells for Viability, Mundy Lab (AID 2284241; active means hit-call score of the fitted dose curve at least 0.9, where 1 is the maximum)
Procedure, shortened: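 Viability read as luminescent ATP content (CellTiter-Glo, 30 min room temperature) twenty-four hours after dosing, relative to DMSO. Cells: WA09-derived hNP1 neuroprogenitors on poly-L-ornithine/laminin, plated 40 to 44 hours before chemical.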

[13] = CCTE_Mundy_HCI_Cortical_Synap_Neur_Matur_NeuronCount: CCTE's Synaptogenesis and Neurite Maturation Assay in rat cortical cells for Neuron Count, Mundy Lab (AID 2284242; active means hit-call score of the fitted dose curve at least 0.9, where 1 is the maximum)
Procedure, shortened: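 Rat primary cortical cells, AraC added at DIV 5, dosed with media change from DIV 7 to DIV 12. Fixed, Hoechst-stained and immunolabelled for MAP2 and synaptophysin; neuron number counted by high-content imaging, loss fitted versus DMSO.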

[14] = IUF_NPC2c_oligodendrocyte_migration_120hr: Leibniz Research Institute for Environmental Medicine (IUF) 120-hour Neural Progenitor Cell Migration Assay for Oligodendrocyte Migration (NPC2c) (AID 2284297);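 further: O4-positive oligodendrocyte migration distance divided by radial glia migration distance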
Procedure, shortened: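 Using fetal brain neural progenitor spheres differentiating in N2 medium at 37C, compounds were present for 120 h. Oligodendrocyte migration distance, normalized to radial glia migration, was measured from imaged O4 staining.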

[15] = IUF_NPC2a_radial_glia_migration_120hr: Leibniz Research Institute for Environmental Medicine (IUF) 120-hour Neural Progenitor Cell Migration Assay for Radial Glia Migration (NPC2a) (AID 2284298)
Procedure, shortened: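 Exposure of 0.3 mm primary hNPC spheres runs day 0 to 120 h with a half-volume medium change at day 3. Fixed cells get Hoechst staining; high-content analysis of nuclear positions yields radial glia migration distance per well, compared against DMSO controls.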

[16] = IUF_NPC2a_radial_glia_migration_72hr: Leibniz Research Institute for Environmental Medicine (IUF) 72-hour Neural Progenitor Cell Migration Assay for Radial Glia Migration (NPC2a) (AID 2284299)
Procedure, shortened: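 Human fetal neural progenitor spheres (0.3 mm) plated on poly-D-lysine/laminin in N2 differentiation medium and exposed from day 0 at 7 concentrations; radial glia migration distance from sphere edge measured at 72 h on brightfield images, mean of four directions, vs DMSO.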

[17] = IUF_NPC2b_neuronal_migration_120hr: Leibniz Research Institute for Environmental Medicine (IUF) 120-hour Neural Progenitor Cell Migration Assay for Neuron Migration (NPC2b) (AID 2284300)
Procedure, shortened: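 Fetal human NPC spheres migrate on PDL/laminin during 120 h compound treatment; neuronal migration distance, glia-normalized, scored versus DMSO control.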

[18] = IUF_NPC3_neuronal_differentiation_120hr: Leibniz Research Institute for Environmental Medicine (IUF) 120-hour Neuronal Differentiation Assay (NPC3) (AID 2284301)
Procedure, shortened: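 Human fetal (GW 16-19) neural progenitor spheres (0.3 mm) plated on poly-D-lysine/laminin in N2 differentiation medium, exposed 120 h at 37C with half-medium renewal day 3; 7 concentrations. TUBB3+ cells as % of Hoechst nuclei, CNN-identified; DMSO baseline.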

[19] = IUF_NPC4_neurite_area_120hr: Leibniz Research Institute for Environmental Medicine (IUF) 120-hour Neuronal Morphology Assay for Neurite Area (NPC4) (AID 2284305; active means hit-call score of the fitted dose curve at least 0.9, where 1 is the maximum)
Procedure, shortened: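 Human fetal neural progenitor spheres (0.3 mm) plated on poly-D-lysine/laminin in N2 differentiation medium, exposed 120 h (7 concentrations, DMSO ≤0.1%, half-medium refresh day 3). Fixed, TUBB3 immunostained; mean neurite area per neuron by Omnisphero skeletonization.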

[20] = IUF_NPC2-5_cytotoxicity_72hr: Cytotoxicity Assessment at 72 hours in the Leibniz Research Institute for Environmental Medicine (IUF) Neural Progenitor Cell Migration and Differentiation Assay for Cytotoxicity (NPC2-5) (AID 2284306; active means hit-call score of the fitted dose curve at least 0.9, where 1 is the maximum;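 further: LDH release into supernatant measured by resorufin fluorescence marking membrane damage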)
Procedure, shortened: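 Human fetal primary neural progenitor spheres (0.3 mm) plated on poly-D-lysine/laminin in N2 differentiation medium, exposed from day 0 at 37C. LDH-dependent resazurin-to-resorufin fluorescence in supernatant at 72 h; 7 concentrations, DMSO at most 0.1%.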

[21] = IUF_NPC2-5_cell_number_120hr: Cell Number Assessment at 120 hours in the Leibniz Research Institute for Environmental Medicine (IUF) Neural Progenitor Cell Migration and Differentiation Assay (NPC2-5) (AID 2284308);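 further: count of Hoechst-stained nuclei in migration zone around plated human neural progenitor spheres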
Procedure, shortened: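 Seven-point serial dilutions plus solvent control were applied to plated 0.3 mm hNPC spheres at differentiation start, with medium half-replaced at day 3. Nuclei positive for Hoechst in the migration zone were enumerated at 120 h.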

[22] = IUF_NPC2-5_viability_120hr: Viability Assessment at 120 hours in the Leibniz Research Institute for Environmental Medicine (IUF) Neural Progenitor Cell Migration and Differentiation Assay (NPC2-5) (AID 2284312)
Procedure, shortened: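 Human fetal neural progenitor spheres (0.3 mm) plated on poly-D-lysine/laminin in N2 differentiation medium, exposed 120 h with half-medium refresh at day 3. Viability by alamar blue resazurin fluorescence; 7 concentrations, DMSO max 0.1%.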

[23] = CCTE_Mundy_HCI_iCellGluta_NOG_NeuriteLength: CCTE's Neurite Outgrowth Assay in iCellGluta cells for Neurite Length, Mundy Lab (AID 2284318; active means hit-call score of the fitted dose curve at least 0.9, where 1 is the maximum)
Procedure, shortened: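 Automated high-content imaging of betaIII-tubulin (Alexa Fluor-488) and Hoechst-stained cells gave neurite length, normalized to the DMSO baseline.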

[24] = IUF_NPC1_cytotoxicity_72hr: Cytotoxicity Assessment at 72 hours in the Leibniz Research Institute for Environmental Medicine (IUF) Neural Progenitor Cell Proliferation Assay (NPC1) (AID 2284332; active means hit-call score of the fitted dose curve at least 0.9, where 1 is the maximum;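 further: rising LDH signal means more cytotoxicity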)
Procedure, shortened: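 Human fetal neural progenitor spheres (0.3 mm) in EGF/FGF proliferation medium, 37C, exposed 72 h without renewal. LDH release in supernatant read by resorufin fluorescence; gain of signal scored relative to dynamic range.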

[25] = CCTE_Mundy_HCI_iCellGluta_NOG_NeuriteCount: CCTE's Neurite Outgrowth Assay in iCellGluta cells for Neurite Count, Mundy Lab (AID 2284342; active means hit-call score of the fitted dose curve at least 0.9, where 1 is the maximum;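 further: chemical exposure about 48 hours starting 2 hours after plating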)

Measured: outcome

CCCCCC=C(C)C(CC)CCO (stereo not given)
inactive: all assays above
